From publication PMC7862700, “An all-to-all approach to the identification of sequence-specific readers for epigenetic DNA modifications on cytosine” come the findings set out here.

Experiment in all cases: DAPPL (digital affinity profiling via proximity ligation, sequencing); 10 mM Tris-HCl pH 7.5, 50 mM NaCl, 1 mM DTT, 4% glycerol, room temperature, 30 min; GST-TFs on glutathione beads, 16-mer random dsDNA library, 0.1% formaldehyde crosslink after washing; high values mean tight binding
In one test the target is T1, FEV (Homo sapiens, UniProt Q99581 1-238).
T1 sequence: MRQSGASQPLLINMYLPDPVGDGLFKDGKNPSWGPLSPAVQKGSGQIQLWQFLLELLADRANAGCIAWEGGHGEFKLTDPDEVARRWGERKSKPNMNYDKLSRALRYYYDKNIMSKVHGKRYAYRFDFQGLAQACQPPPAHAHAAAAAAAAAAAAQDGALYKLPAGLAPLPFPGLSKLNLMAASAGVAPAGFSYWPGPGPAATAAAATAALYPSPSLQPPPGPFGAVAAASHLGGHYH
The conditions noted are these: protein: recombinant; tags: N-terminal GST; dsDNA, one strand shown. A digest of the protocol:
(§1)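 Binding signal is each hexamer's read frequency for a factor divided by its frequency in the tag-only sample. The factors were GST-fused human transcription factors from yeast, captured on glutathione beads, DNA-barcoded and pooled with that sample. Pools were incubated with 200 nmole of a random double-stranded 16-mer DNA library in Tris/NaCl/DTT/glycerol buffer at room temperature for 30 min, then washed, crosslinked with 0.1% formaldehyde, proximity-ligated with BsaI/T4 ligase (1 h, 37 °C), PCR-amplified and sequenced on an Illumina NextSeq500.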

Another test addresses ETV5 (Homo sapiens, UniProt P41161 1-510). The conditions noted are these: protein: recombinant; tags: N-terminal GST; dsDNA, one strand shown. A digest of the protocol:
as §1

The target of another test is HSF1 (Homo sapiens, UniProt Q00613 1-529). The settings on record: protein: recombinant; tags: N-terminal GST; chain copies: 3; dsDNA, one strand shown. A digest of the protocol: as §1
A further test addresses T2, SPIC (Homo sapiens, UniProt Q8N5J4 1-248).
T2 sequence: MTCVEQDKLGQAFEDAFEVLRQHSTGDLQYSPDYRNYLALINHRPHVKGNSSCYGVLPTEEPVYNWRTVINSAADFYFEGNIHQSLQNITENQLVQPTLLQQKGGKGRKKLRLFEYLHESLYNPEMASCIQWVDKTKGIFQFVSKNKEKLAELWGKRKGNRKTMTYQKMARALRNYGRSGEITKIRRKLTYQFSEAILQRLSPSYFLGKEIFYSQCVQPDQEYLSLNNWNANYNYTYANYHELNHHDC
The conditions noted are these: protein: recombinant; tags: N-terminal GST; dsDNA, one strand shown. A digest of the protocol:
as §1

Another test concerns the target ELF4 (Homo sapiens, UniProt Q99607 1-663). The conditions noted are these: protein: recombinant; tags: N-terminal GST; dsDNA, one strand shown. A digest of the protocol: as §1
The target in another test is T3, ELK4 (Homo sapiens, UniProt P28324-2 1-405).
T3 sequence: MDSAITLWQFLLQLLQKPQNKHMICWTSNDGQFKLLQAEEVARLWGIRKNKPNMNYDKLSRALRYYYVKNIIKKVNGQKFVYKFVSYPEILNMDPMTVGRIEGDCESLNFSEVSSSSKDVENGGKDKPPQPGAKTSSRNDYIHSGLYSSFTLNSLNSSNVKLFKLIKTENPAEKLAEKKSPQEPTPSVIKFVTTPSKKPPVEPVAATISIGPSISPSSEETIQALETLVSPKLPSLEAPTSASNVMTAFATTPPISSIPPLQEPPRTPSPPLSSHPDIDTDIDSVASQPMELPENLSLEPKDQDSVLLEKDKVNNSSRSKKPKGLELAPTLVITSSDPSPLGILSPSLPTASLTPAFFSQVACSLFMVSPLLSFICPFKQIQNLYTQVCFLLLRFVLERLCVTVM
The conditions noted are these: protein: recombinant; tags: N-terminal GST; dsDNA, one strand shown. A digest of the protocol:
as §1

The next test deals with T4, ETV2 (Homo sapiens, UniProt O00321 1-342).
T4 sequence: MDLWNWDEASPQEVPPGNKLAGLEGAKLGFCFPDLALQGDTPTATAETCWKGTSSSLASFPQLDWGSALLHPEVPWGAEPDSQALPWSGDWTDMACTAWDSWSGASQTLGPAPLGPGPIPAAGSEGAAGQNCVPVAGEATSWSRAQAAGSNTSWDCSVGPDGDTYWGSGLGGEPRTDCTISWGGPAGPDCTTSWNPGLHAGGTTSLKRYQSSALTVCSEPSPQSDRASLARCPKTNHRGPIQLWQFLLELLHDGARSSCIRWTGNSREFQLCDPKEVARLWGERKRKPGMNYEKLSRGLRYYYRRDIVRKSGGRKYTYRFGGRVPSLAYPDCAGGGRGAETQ
The conditions noted are these: protein: recombinant; tags: N-terminal GST; dsDNA, one strand shown. A digest of the protocol: as §1

For another test, the target named is T5, ELF3 (Homo sapiens, UniProt P78545 1-371).
T5 sequence: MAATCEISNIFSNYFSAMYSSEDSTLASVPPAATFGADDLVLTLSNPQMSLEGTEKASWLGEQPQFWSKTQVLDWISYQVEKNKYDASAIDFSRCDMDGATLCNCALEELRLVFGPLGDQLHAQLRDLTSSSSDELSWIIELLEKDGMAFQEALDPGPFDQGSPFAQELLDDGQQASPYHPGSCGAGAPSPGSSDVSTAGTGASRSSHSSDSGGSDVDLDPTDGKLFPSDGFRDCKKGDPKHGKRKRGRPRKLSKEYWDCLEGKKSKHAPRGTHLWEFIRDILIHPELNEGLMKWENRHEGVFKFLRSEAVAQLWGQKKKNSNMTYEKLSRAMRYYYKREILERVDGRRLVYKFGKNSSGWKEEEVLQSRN
The conditions noted are these: protein: recombinant; tags: N-terminal GST; dsDNA, one strand shown. A digest of the protocol:
as §1

The target in the next test is CRX (Homo sapiens, UniProt O43186 1-299). The conditions noted are these: protein: recombinant; tags: N-terminal GST; dsDNA, one strand shown. A digest of the protocol: as §1
The target in another test is ETV1 (Homo sapiens, UniProt P50549 1-477). The conditions noted are these: protein: recombinant; tags: N-terminal GST; dsDNA, one strand shown. A digest of the protocol: as §1
For a further test, the target named is T6, ERF (Homo sapiens, UniProt P50548 1-548).
T6 sequence: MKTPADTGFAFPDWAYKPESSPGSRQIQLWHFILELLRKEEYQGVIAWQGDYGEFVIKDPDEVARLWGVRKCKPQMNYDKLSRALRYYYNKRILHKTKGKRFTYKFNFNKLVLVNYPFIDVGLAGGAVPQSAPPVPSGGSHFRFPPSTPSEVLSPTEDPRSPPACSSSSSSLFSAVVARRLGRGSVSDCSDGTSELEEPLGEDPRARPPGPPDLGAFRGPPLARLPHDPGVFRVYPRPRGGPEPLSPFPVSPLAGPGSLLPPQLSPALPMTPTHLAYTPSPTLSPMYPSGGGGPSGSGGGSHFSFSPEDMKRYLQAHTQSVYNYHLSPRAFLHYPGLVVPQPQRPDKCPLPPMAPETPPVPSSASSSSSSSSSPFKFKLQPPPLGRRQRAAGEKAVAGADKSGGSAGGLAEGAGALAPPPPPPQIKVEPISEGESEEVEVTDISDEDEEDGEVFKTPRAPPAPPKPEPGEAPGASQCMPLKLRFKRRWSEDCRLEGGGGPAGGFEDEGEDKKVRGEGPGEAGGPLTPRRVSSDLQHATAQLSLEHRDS
The settings on record: protein: recombinant; tags: N-terminal GST; dsDNA, one strand shown. A digest of the protocol: as §1

The target of the next test is T7, ETV3L (Homo sapiens, UniProt Q6ZN32 1-361).
T7 sequence: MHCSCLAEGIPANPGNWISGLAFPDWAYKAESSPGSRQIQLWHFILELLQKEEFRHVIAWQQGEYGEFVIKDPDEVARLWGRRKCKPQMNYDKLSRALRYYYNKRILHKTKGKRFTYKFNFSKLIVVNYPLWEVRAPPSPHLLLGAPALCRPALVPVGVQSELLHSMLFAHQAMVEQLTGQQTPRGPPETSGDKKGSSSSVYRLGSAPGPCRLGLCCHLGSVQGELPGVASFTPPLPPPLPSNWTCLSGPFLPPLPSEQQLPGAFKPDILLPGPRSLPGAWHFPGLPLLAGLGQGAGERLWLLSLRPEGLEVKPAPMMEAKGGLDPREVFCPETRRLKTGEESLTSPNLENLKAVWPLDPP
The settings on record: protein: recombinant; tags: N-terminal GST; dsDNA, one strand shown. A digest of the protocol:
as §1

In a further test the target is T8, ETS2 (Homo sapiens, UniProt P15036 1-469).
T8 sequence: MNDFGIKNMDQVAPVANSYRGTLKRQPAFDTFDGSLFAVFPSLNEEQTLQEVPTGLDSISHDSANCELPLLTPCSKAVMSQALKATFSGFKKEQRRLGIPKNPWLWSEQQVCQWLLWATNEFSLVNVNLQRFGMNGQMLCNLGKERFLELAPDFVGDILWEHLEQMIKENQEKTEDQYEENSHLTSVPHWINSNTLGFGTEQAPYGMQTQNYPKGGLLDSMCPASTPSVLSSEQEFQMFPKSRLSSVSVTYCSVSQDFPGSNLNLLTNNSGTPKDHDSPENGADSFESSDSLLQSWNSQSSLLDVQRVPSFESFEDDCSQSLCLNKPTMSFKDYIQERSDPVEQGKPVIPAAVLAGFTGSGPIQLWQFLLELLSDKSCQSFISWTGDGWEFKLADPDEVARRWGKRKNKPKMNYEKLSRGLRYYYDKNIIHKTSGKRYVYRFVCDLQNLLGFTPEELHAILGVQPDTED
The settings on record: protein: recombinant; tags: N-terminal GST; dsDNA, one strand shown. A digest of the protocol:
as §1

The target of another test is T9, SPDEF (Homo sapiens, UniProt O95238 1-335).
T9 sequence: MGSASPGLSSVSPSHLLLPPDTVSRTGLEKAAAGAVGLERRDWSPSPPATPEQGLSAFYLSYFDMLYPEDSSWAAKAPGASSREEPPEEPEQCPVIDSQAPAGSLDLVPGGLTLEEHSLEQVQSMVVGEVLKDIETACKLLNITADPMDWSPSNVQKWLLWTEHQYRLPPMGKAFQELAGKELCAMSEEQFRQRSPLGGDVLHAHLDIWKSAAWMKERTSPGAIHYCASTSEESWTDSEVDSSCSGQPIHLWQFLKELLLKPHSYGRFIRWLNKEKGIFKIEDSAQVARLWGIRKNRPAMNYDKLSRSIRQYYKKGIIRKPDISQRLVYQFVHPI
The conditions noted are these: protein: recombinant; tags: N-terminal GST; dsDNA, one strand shown. A digest of the protocol: as §1

A further test addresses T10, ETV7 (Homo sapiens, UniProt Q9Y603 1-341).
T10 sequence: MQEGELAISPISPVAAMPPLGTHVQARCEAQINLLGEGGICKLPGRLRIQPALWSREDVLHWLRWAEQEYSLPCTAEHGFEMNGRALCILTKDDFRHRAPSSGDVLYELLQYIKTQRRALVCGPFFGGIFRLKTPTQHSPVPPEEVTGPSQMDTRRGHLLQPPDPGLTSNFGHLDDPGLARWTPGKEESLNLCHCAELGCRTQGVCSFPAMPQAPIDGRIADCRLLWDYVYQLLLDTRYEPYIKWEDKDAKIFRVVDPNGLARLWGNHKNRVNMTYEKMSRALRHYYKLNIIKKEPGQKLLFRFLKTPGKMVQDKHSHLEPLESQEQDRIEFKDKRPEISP
The conditions noted are these: protein: recombinant; tags: N-terminal GST; dsDNA, one strand shown. A digest of the protocol:
as §1

A further test addresses T11, ELF5 (Homo sapiens, UniProt Q9UKW6-2 1-255).
T11 sequence: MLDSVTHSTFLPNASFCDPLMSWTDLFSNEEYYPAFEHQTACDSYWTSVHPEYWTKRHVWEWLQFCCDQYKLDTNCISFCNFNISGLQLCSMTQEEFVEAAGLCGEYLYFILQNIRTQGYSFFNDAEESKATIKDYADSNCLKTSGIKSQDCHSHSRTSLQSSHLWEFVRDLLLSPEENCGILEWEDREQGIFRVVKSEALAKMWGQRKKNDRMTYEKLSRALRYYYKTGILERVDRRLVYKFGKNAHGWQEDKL
The conditions noted are these: protein: recombinant; tags: N-terminal GST; dsDNA, one strand shown. A digest of the protocol: as §1

The next test has as its target T12, ETV3 (Homo sapiens, UniProt P41162-2 1-143).
T12 sequence: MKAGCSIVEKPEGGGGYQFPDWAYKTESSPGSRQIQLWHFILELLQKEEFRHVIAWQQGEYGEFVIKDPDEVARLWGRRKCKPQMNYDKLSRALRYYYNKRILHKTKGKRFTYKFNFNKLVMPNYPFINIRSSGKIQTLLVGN
The settings on record: protein: recombinant; tags: N-terminal GST; dsDNA, one strand shown. A digest of the protocol:
as §1

The target of a further test is ETV6 (Homo sapiens, UniProt P41212 1-452). The settings on record: protein: recombinant; tags: N-terminal GST; dsDNA, one strand shown. A digest of the protocol:
as §1

Chain of ETV6 (P41212 whole entry): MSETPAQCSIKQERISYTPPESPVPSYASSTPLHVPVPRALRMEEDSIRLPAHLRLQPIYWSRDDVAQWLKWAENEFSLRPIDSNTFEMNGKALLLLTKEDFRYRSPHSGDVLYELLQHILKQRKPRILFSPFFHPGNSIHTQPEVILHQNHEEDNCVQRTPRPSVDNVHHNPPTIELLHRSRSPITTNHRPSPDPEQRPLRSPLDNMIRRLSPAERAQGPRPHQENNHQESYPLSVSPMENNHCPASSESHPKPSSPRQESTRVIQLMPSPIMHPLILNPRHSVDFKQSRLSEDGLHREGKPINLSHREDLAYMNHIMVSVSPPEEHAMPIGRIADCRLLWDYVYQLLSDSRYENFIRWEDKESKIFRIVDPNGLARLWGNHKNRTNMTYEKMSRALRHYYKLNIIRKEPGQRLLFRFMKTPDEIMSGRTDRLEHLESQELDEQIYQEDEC
Chain of ETV1 (P50549 whole entry): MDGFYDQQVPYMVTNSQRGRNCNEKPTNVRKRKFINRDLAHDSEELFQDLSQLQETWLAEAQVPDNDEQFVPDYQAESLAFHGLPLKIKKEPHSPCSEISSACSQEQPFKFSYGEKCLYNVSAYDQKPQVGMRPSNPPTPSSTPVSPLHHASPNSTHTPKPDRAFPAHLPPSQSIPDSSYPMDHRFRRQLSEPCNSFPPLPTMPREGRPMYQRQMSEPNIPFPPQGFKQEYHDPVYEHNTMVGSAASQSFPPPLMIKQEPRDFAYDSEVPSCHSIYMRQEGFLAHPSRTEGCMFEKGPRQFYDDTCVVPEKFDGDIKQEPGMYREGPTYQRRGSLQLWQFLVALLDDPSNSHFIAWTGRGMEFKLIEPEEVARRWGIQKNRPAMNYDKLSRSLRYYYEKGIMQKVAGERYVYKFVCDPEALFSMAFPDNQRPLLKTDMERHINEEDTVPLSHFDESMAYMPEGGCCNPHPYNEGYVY
Chain of ELF4 (Q99607 whole entry): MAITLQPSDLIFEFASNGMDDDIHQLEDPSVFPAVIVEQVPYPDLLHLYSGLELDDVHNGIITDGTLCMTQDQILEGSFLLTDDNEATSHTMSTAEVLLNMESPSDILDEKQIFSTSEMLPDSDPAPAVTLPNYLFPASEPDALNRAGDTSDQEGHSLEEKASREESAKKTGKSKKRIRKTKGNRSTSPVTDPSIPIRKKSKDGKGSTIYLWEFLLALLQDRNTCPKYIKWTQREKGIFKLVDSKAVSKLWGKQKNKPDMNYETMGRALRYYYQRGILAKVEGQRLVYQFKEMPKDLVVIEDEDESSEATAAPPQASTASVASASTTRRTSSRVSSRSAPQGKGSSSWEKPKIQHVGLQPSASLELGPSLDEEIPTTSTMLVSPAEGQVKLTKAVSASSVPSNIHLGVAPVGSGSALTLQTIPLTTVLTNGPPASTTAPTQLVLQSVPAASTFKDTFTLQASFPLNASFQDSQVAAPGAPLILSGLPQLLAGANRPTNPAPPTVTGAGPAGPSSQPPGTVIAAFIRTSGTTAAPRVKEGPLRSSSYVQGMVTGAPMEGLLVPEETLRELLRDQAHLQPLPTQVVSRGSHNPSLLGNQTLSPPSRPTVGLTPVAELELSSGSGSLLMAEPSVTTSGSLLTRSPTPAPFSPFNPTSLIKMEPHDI
Chain of ETV5 (P41161 whole entry): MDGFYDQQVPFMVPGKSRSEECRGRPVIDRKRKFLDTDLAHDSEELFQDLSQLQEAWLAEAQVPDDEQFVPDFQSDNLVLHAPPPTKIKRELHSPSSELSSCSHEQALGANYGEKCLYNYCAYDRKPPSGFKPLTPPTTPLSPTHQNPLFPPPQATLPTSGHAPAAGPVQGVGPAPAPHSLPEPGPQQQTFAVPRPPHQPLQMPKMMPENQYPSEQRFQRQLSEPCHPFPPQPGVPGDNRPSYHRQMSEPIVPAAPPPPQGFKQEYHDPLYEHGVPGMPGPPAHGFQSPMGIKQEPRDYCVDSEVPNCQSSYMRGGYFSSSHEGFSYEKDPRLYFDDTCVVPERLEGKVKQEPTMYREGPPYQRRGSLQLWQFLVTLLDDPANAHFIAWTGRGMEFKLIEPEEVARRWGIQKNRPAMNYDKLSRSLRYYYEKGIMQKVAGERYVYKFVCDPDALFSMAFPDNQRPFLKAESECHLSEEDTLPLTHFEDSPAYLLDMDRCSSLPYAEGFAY
Chain of HSF1 (Q00613 whole entry): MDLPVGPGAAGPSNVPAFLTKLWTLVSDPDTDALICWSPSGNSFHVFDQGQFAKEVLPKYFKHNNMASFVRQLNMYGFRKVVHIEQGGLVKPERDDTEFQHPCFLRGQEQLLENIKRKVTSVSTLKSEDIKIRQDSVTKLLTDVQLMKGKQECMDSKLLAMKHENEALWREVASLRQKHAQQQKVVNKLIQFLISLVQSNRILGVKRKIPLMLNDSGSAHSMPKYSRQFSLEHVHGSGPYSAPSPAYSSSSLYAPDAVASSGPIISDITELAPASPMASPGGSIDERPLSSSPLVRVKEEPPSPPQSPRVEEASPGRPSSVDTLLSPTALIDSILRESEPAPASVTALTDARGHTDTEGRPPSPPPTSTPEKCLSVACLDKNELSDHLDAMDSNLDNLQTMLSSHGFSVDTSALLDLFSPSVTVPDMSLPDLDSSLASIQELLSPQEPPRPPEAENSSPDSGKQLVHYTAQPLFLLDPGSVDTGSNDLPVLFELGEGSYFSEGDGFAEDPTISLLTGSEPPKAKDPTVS
Chain of CRX (O43186 whole entry): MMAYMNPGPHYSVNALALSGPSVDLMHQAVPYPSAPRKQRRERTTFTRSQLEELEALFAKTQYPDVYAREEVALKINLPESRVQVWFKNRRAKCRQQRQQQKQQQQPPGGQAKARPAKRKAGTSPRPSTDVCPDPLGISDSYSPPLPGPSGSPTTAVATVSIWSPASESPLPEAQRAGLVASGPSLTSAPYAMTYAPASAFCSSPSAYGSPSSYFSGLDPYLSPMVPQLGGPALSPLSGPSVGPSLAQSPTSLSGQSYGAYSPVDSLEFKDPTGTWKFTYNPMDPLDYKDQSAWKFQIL

As for CGATGG, the binding signal with FEV was 1.23 fold enrichment (6-mer frequency, TF over GST control); with ETV5 it was 1.28 fold enrichment (6-mer frequency, TF over GST control); with HSF1 it was 1.36 fold enrichment (6-mer frequency, TF over GST control); in the test with SPIC, 1.31 fold enrichment (6-mer frequency, TF over GST control); with ELF4 it was 1.36 fold enrichment (6-mer frequency, TF over GST control); with ELK4, 1.46 fold enrichment (6-mer frequency, TF over GST control). Besides, the binding signal with ETV2 is 1.34 fold enrichment (6-mer frequency, TF over GST control); with ELF3 it was 1.15 fold enrichment (6-mer frequency, TF over GST control); with CRX, 1.14 fold enrichment (6-mer frequency, TF over GST control); with ETV1, 1.41 fold enrichment (6-mer frequency, TF over GST control); with ERF, 1.18 fold enrichment (6-mer frequency, TF over GST control); with ETV3L it was 1.34 fold enrichment (6-mer frequency, TF over GST control). The binding signal with ETS2 was 1.33 fold enrichment (6-mer frequency, TF over GST control); with SPDEF, 1.29 fold enrichment (6-mer frequency, TF over GST control); in the test with ETV7 it was 1.39 fold enrichment (6-mer frequency, TF over GST control); with ELF5 it was 1.18 fold enrichment (6-mer frequency, TF over GST control); in the test with ETV3 it was 1.24 fold enrichment (6-mer frequency, TF over GST control); with ETV6 it was 1.33 fold enrichment (6-mer frequency, TF over GST control).
